Consider 89 compounds from PubChem BioAssay AID602247 (The Scripps Research Institute Molecular Screening Center, 2012).

About 80 (0.02%) of roughly 360,000 compounds were called active. This is one part of a sample in which actives are shown more often than they occur. A number with no mark means an inactive call.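 The calls were made as follows: active = activation above the run cutoff, the mean activation of all test compounds plus 3 SD (cut at about 40% in these data); inactive = the rest.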

This experiment in a line: ATP EC20 calcium response enhancers, parental CHO-K1 – cell-based, Fluo-8 calcium fluorescence, full deck, 1536-well, counter-screen for M1 PAM project, primary screen (AID 602247).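 Also: peak over basal fluorescence ratio in a 140 s read after ATP addition.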 The conditions noted are these: parental CHO-K1, ATP EC20, Fluo-8 calcium fluorescence; at 3 µM; active compounds read high; 0% at ATP EC20, 100% at ATP max.
Turning to `O=c1[nH]c(CCl)nc2cc(-c3ccc(Cl)cc3)sc12`, the activation was 13%.
The same measure for `CC(C)n1ncc2c(C(=O)NCc3ccccc3CN(C)C)cc(C3CC3)nc21`: -12.7%; for `O=C(OC1CCOC1=O)c1ccc(-c2nc3ccccc3s2)s1` (centres undefined): 10.6%.
The same measure for `Cc1ccc(Cn2cc(C(=O)NN)c(=O)c3ccc(F)cc32)cc1`: -28.1%.
Consider `COc1ccccc1NC(=O)C(CC(=O)O)Cc1cc(C)cc(C)c1` (centres undefined), for which the activation is 22.4%.
Turning to `O=C(NC12CC3CC(CC(C3)C1)C2)N1CCCC(CO)C1` (centres undefined), the activation was 11.3%.
The same measure for `Nc1nc(O)c(CC(=O)O)s1`: 1.33%; for `Fc1cccc(Cc2noc(CN3CCN(c4cnccn4)CC3)n2)c1`: 10.6%; for `O=C(N[C@H]1C/C=C\C(c2cccc(F)c2)N(Cc2ccccc2)C(=O)C1)OCC1c2ccccc2-c2ccccc21` (some centres undefined): -2.24%.
The same measure for `CCOC(=O)c1ccc(N2C(=O)CC(Sc3nc(O)c(CC)c(=O)[nH]3)C2=O)cc1` (centres undefined): 11.8%.
For the compound `CCc1ccc(N2CC(C(=O)NC3=NCCS3)CC2=O)cc1` (centres undefined), the activation is -0.63%.
Take `Cc1ccc(N2CCN(c3ccc(C)cc3)C2c2ccccn2)cc1`: the activation is -7.38%.
For `CSc1ccccc1C(=O)OCC(=O)N1CCN(C(C)=O)CC1`, the activation was 15.7%.
The result for `C[C@@H]1CN([C@@H](C)CO)C(=O)c2cc(NS(C)(=O)=O)ccc2O[C@@H](C)CCCCO[C@H]1CN(C)C(=O)Nc1ccc2c(c1)OCO2` reads 5.94%; that for `NC1=NC2(CCCCC2)N(c2ccc(F)cc2F)C(N)=N1`, -9.48%.
The same measure for `CCOc1ccccc1NC(=O)NC1CCCCCCC1`: 20%; for `O=C(CC(NCCN1CCOCC1)C(=O)O)Nc1cccc(Cl)c1` (centres undefined): 20.9%; for `CCOc1cc(/C=N/NC(=O)c2c(C)nc3ccc(Cl)cn23)ccc1O`: -3.92%.
Consider `CC1CCCN(C(C(=O)Nc2ccc(C(C)C)cc2)c2ccc3c(c2)OCO3)C1` (centres undefined), for which the activation was 10.5%.
As to `COC(=O)Cn1cnc2scc(-c3ccc(C)c(C)c3)c2c1=O`, the activation was 12.6%.
The same measure for `Cc1c(C#N)c2ncn(CC#N)c(=O)c2n1-c1ccccc1`: 10.7%.
As for `O=S(=O)(NCc1ccc2c(c1)OCO2)c1cccc2nsnc12`, the activation was -1.4%.
For the compound `C/C(N)=C(\C#N)C(=O)NCCc1ccccn1`, the activation was 21.8%.
On to `CCN(CC)Cc1cc(C(C)=O)ccc1O`, for which the activation was -6.07%.
The same measure for `CSc1ncccc1C(=O)OCc1ccc(Br)cc1`: 17%; for `O[C@H]1CN(Cc2cccs2)[C@@H](c2ccc(Cl)cc2)C[C@@H]1n1cc(C2CC2)nn1`: 1.81%.
With `COc1ccc(NC(=O)CNc2cc(S(=O)(=O)N3CCOCC3)ccc2N2CCOCC2)c(OC)c1`, the activation is 9.94%.
The result for `CN(C)/C(CN1CCCCC1)=C1\N=C(c2ccccc2)OC1=O` reads 19.8%; that for `CC(C)(C)c1ccc(/C=C2\Oc3c(ccc(O)c3CN3CCN(CCO)CC3)C2=O)cc1`, 4.37%; that for `Cc1ccc(OC(=O)c2cncc(Br)c2)c(C)c1`, -0.46%.
For `CCOc1ccccc1N1CCN(C(=S)Nc2ccc(S(N)(=O)=O)cc2)CC1`, the activation is 17.3%.
Regarding `COc1cc(CCC(=O)N2CCN(c3ccccc3Cl)CC2)cc(OC)c1OC`, the activation was 15.8%.
The same measure for `C#CCCOC(=O)N1C2=NC(C(=O)OC)=C(C(=O)OC)[C@@H]3N(C)c4ccc(OC)cc4[C@]23C[C@H]1C(=O)OC`: -12.8%; for `O=C(Cn1cc(C(F)(F)F)ccc1=O)N/N=C/c1ccc(Cl)cc1Cl`: 3.42%.
As to `Cc1ccc(NC(=S)Nc2ncccc2C)c(C)c1`, the activation was 14.7%.
With `CC(=O)NC1C(Oc2ccc(C)cc2)OC2COC(c3ccco3)OC2C1O` (centres undefined), the activation is -5.49%.
The result for `O=C1CC(C(F)(F)C(F)(F)C(F)(F)C(F)(F)F)=Nc2ccccc2N1` reads 17.5%; that for `CC(NC(=O)c1cc2cc(Cl)ccc2oc1=N)c1ccccc1` (centres undefined), 4.16%.
The result for `COc1cc(OC)cc(C(=O)NNC(=O)CNC(=O)c2ccc(Br)o2)c1` reads -26.2%; that for `CC(NC(=O)COc1cccnc1[N+](=O)[O-])c1ccc(Cl)cc1Cl` (centres undefined), -1.02%.
For the compound `Cc1cc(C(=O)CC#N)c(C)n1CC(F)(F)F`, the activation is 13.3%.
The same measure for `Cc1ccc(N2C(=O)CC(N3CCSCC3)C2=O)c(C)c1` (centres undefined): 0.16%; for `COc1ccc(OC)c(S(=O)(=O)N2CCCC(C(=O)NCCc3ccccc3)C2)c1` (centres undefined): -2.03%; for `CCOc1ccc(NC(=S)N2CCC(N(C)CC3CCCO3)CC2)cc1` (centres undefined): 23.7%.
The result for `CCOc1ccc(C(=O)Nc2ccc(S(=O)(=O)NCC3CCCO3)cc2)cc1OCC` (centres undefined) reads -16.7%; that for `COC(=O)c1cccc(N(C(=O)CNC(=O)c2cccs2)C(C(=O)NCC2CCCO2)c2ccc(OC)c(OC)c2)c1` (centres undefined), 6.05%.
For the compound `COc1ccc(CCN2CC(C(=O)OCC(=O)NCc3ccccc3Cl)CC2=O)cc1OC` (centres undefined), the activation was -3.82%.
The same measure for `COc1ccc(S(=O)(=O)N2CCOCC2)cc1NC(=O)CSc1ncnc2ccccc12`: -10.6%; for `CCOc1cc(C2C(C(=O)OC(C)C)=C(C)NC3=C2C(=O)CCC3)cc([N+](=O)[O-])c1O` (centres undefined): 14.9%; for `Cc1ccc2nc(NC(=O)C3CSC4(C)CCC(=O)N34)sc2c1` (centres undefined): -12.5%.
In the case of `CC(NC(=O)CN(C)S(=O)(=O)c1ccc(F)cc1)C1CC2CCC1C2` (centres undefined), the activation is 9.24%.
The result for `C=CCn1c(COc2ccccc2F)nnc1SCC(=O)N1CC(=O)Nc2ccccc21` reads 15.7%.
The same measure for `O=C(CSc1nnnn1-c1ccc2c(c1)CCC2)Nc1ccc2c(c1)OCCO2`: -11.2%.
For the compound `COc1cccc(CNCc2ccc3c(c2)OCO3)c1`, the activation was 18.7%.
The same measure for `O=C1c2ccccc2C(=O)N1CCc1nn[nH]n1`: 16.6%; for `Cc1nc2ccccn2c(=O)c1NC(=O)c1ccc(Br)o1`: 7.36%.
The same measure for `Cc1ccc(C)c(OCCC(=O)Nc2cccc(S(=O)(=O)N3CCCC3)c2)c1`: 10.7%.
`Cc1ccc(SCCN2C(=O)NC(C)(C)C2=O)cc1`: the activation was 11.2%.
The same measure for `CCCCCc1c(Cc2ccccc2)ncn1CCc1ccccc1OC`: 3%; for `COc1ccc(C2/C=C\CN(S(=O)(=O)c3cccs3)CC(=O)N2Cc2ccc(F)cc2)cc1` (centres undefined): -11.5%; for `CCCNC(=S)N1CCCC(c2nc3ccccc3[nH]2)C1` (centres undefined): 14.2%.
As to `Cc1ccc(NC(=O)CN(C)C(=O)c2ccc(Br)o2)cc1`, the activation is -2.97%.
The result for `O=C(Nc1ccccc1)c1nnsc1S(=O)(=O)c1ccc(Cl)cc1` reads -4.32%.
Consider `CC(C)CC(=O)c1c[nH]c(C(=O)NCc2ccccc2)c1`, for which the activation is 0.92%.
Regarding `CCOc1cc(NC(=O)CCl)c(OCC)cc1NC(C)=O`, the activation is 10.9%.
The same measure for `COc1cccc(CN2CCC(C(=O)NC(c3ccc4c(c3)OCO4)c3ccccn3)CC2)c1` (centres undefined): 12.4%; for `CC(C)COc1ccc(C(=O)OCC(=O)NCCC2=CCCCC2)cc1`: 0.12%; for `Cc1ccc(NC(=O)C2(N3CCC3=O)CCCCC2)cc1`: 30.7%.
The result for `COc1ccc(C2=NOC(Cn3nc(C(=O)NCc4ccc5c(c4)OCO5)cc3-c3ccccc3)C2)cc1` (centres undefined) reads 14.9%; that for `COc1ccc(-n2ncc3c2CC(C)(C)CC3NC(=O)CCc2c(C)noc2C)cc1` (centres undefined), -2.15%; that for `CCOC(=O)c1sc(N)c(C#N)c1COC(=O)C1=COCCO1`, -16.5%.
As for `CCOP(=O)(OCC)C(Cc1ccccc1)N=C(c1ccccc1)c1ccccc1` (centres undefined), the activation is 19.7%.
The result for `COc1cccc(NC(=O)C(=O)c2cn(CC(=O)N3CCOCC3)c3ccccc23)c1` reads -2.46%; that for `O=C(CN1C(=O)c2ccc([N+](=O)[O-])cc2C1=O)Nc1nnc(C2CC2)s1`, 1.72%.
The same measure for `COCCn1c(=O)[nH]c2cc(C(=O)NCc3cccnc3)ccc2c1=O`: 6.89%.
The same measure for `Nc1nc(SCC(=O)Nc2ccc(Cl)cc2C(F)(F)F)n[nH]1`: 5.7%.
In the case of `CC(CC(=O)N1CCN(S(=O)(=O)c2ccccc2)CC1)n1cncn1` (centres undefined), the activation was 23.5%.
The result for `COc1cc(CNc2ncn[nH]2)ccc1OCc1ccccc1C` reads -0.62%; that for `CC(C)C[C@@H]1COc2cc(N3CCC[C@@H]3CO)ccc2S(=O)(=O)N1`, 4.5%; that for `S=C(Nc1ccc2c(c1)OCO2)N1CCCC1`, 12.1%.
The result for `O=C(CN1C(=O)NC2(CCCC2)C1=O)Nc1cc(C(F)(F)F)ccc1N1CCOCC1` reads -14.5%; that for `O=C(NC1CC2CCCC(C1)N2C(=O)N1CCCCC1)C1CCCCC1` (centres undefined), 7.85%.
On to `O=C(OCC(=O)N1CCCCCC1)c1ccc(Cl)nc1`, for which the activation is 21.8%.
On to `COCCNC(=O)CSc1nc2c(n1-c1ccccc1)CCCC2`, for which the activation was 10.3%.
Consider `CC1(C)O[C@@H]2[C@H](O1)[C@@H](CO)O[C@H]2n1c(N2CCCCC2)nc2c(N)ncnc21`, for which the activation was 11.6%.
As to `CCOc1ccccc1-c1cc(C(=O)N/N=C(\C)c2cccnc2)c2ccccc2n1`, the activation was 15.1%.
The same measure for `O=C(OCC(=O)N1CCN(C(=O)c2ccco2)CC1)c1ccccc1Cc1ccccc1`: 8.99%; for `Cn1c(=O)oc2cc(S(=O)(=O)N3CCC(C(=O)Nc4ccc(OC(F)(F)F)cc4)CC3)ccc21`: 29.6%.
The same measure for `Cc1ccc(CC(=O)Nc2cccc(C#N)c2)cc1`: 18.7%.
